Rows were chosen to be rich in hits. Some 22% of all compounds tested hit in one or more screens of this group.
CYP2C19 act: increases human CYP2C19 enzyme activity. activation factor at 5 µM. recombinant CYP2C19, luciferin-H EGE luminescence; active compounds read high; 0 = fully inhibited enzyme, 1 = untreated enzyme. 96,000 tested, under 10 active. AID 1025. P33261;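 active = activation factor of at least 2 at 5 µM in the primary screen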
CYP2C9 act: activators of human CYP2C9. recombinant CYP2C9, luciferin-H conversion, luminescence; active compounds read high; factor 1 = untreated enzyme, 0 = blocked. activation factor at 5 µM. 1.4% of 96,000 active. AID 1024;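 active = activation factor of 2 or more for CYP2C9 at a 5 µM dose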
Target sequence (P11712 whole entry, looked up): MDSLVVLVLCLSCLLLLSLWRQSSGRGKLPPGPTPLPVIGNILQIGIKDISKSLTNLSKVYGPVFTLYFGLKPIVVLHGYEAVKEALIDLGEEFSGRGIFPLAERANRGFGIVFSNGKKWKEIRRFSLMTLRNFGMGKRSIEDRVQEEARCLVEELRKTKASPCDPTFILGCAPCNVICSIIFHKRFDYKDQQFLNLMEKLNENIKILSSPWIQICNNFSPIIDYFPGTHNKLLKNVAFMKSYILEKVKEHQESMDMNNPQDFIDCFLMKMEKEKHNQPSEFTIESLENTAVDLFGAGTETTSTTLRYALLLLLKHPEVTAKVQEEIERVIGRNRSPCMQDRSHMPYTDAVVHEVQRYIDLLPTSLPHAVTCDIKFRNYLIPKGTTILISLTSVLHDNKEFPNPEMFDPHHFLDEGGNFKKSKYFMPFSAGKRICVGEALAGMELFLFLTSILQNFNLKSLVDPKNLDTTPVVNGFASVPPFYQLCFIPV
Measles CPE: protection of cells from measles virus | Measles virus-infected cells, CPE protection, absorbance | protection (pct of control), % at 4 µM | AID 841 | 1.5% of 140,000 active; in the data active = protection mostly above about 24%, no sharp cut-off; inactive = mostly below about 26%
CYP2C9 inh: blocks human cytochrome P450 2C9. AID 777. 20% of 96,000 active. P11712. inhibition, % at 5 µM. CYP2C9 Supersomes, luciferin-H conversion, luminescence;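 active = blocking of liver enzyme CYP2C9 beyond about 50% at 5 µM, limit read from the data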
CYP2C19 inhib: blocks human cytochrome P450 2C19; CYP2C19 Supersomes, luciferin-H EGE luminescence, 30 min; P33261; inhibition, % at 5 µM; 21% of 96,000 active;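 active = CYP2C19 inhibition above a set limit at 5 µM in the primary screen, cut at about 50% in these data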
Hits are given with their value.

What do the screens show for `Cc1ccc2nc(CSc3nnc(Nc4ccccc4F)s3)cc(=O)n2c1`?
Measles CPE: inactive

Results for Cc1cccc(NCc2ccccc2O)c1C ?
CYP2C19 act: inactive; CYP2C9 act: inactive; Measles CPE: inactive; CYP2C9 inh: 61; CYP2C19 inhib: 96

How did CS(=O)(=O)N(CC(=O)NCc1ccccc1Cl)C1CCCCC1 do in these assays?
Measles CPE: inactive

Results for CCOC(=O)c1c(C)n(C)c2ccc(OC(C)C(=O)OC)cc12 (configuration not stated) ?
CYP2C19 act: inactive; CYP2C9 act: inactive; Measles CPE: inactive; CYP2C9 inh: 63.7; CYP2C19 inhib: 50.8

What do the screens show for `O=C1/C(=C\c2ccccn2)SC(=S)N1Nc1ncc(C(F)(F)F)cc1Cl`?
CYP2C19 act: inactive; CYP2C9 act: inactive; Measles CPE: inactive; CYP2C9 inh: inactive; CYP2C19 inhib: 65

How did CC(C)C(NC(=O)Cc1ccccc1[N+](=O)[O-])C(C)C do in these assays?
Measles CPE: inactive

Results for Cn1c(SCc2nc(-c3ccc(Cl)cc3)no2)nnc1-c1cccs1 ?
CYP2C19 act: inactive; CYP2C9 act: inactive; Measles CPE: inactive; CYP2C9 inh: inactive; CYP2C19 inhib: inactive

Results for CCn1c(SCc2ccc(OC)cc2)nnc1-c1ccncc1 ?
CYP2C19 act: inactive; CYP2C9 act: inactive; Measles CPE: inactive; CYP2C9 inh: inactive; CYP2C19 inhib: 92.2

How did CCOc1ccc(NC(=O)Cn2nnc(C(=O)NCc3ccco3)c2N)cc1 do in these assays?
CYP2C19 act: inactive; CYP2C9 act: inactive; Measles CPE: inactive; CYP2C9 inh: inactive; CYP2C19 inhib: inactive

What do the screens show for `CCc1nnc(NC(=O)c2ccncc2)s1`?
CYP2C19 act: inactive; CYP2C9 act: inactive; Measles CPE: inactive; CYP2C9 inh: inactive; CYP2C19 inhib: inactive

What do the screens show for `CCN(CC)S(=O)(=O)c1cccc(-c2nnc(SCC(=O)c3cc(C)n(C4CC4)c3C)o2)c1`?
CYP2C19 act: inactive; CYP2C9 act: inactive; CYP2C9 inh: 70; CYP2C19 inhib: 64

What do the screens show for `CCOC(=O)c1cccc(NC(=O)c2cccnc2)c1`?
CYP2C19 act: inactive; CYP2C9 act: inactive; Measles CPE: inactive; CYP2C9 inh: inactive; CYP2C19 inhib: inactive

Results for CCc1ccc2[nH]c(=O)c(CN(CCCO)C(=O)NCc3ccccc3)cc2c1 ?
CYP2C19 act: inactive; CYP2C9 act: inactive; Measles CPE: inactive; CYP2C9 inh: inactive; CYP2C19 inhib: inactive

What do the screens show for `O=[N+]([O-])c1ccccc1N/N=C\c1ccccc1Cl`?
CYP2C19 act: inactive; CYP2C9 act: inactive; Measles CPE: inactive; CYP2C9 inh: inactive; CYP2C19 inhib: 64

How did COC(=O)c1[nH]c2c(c1C)C(=O)CC(c1cc(OC)ccc1OC)C2 (configuration not stated) do in these assays?
CYP2C19 act: inactive; CYP2C9 act: inactive; Measles CPE: inactive; CYP2C9 inh: inactive; CYP2C19 inhib: inactive

How did Cc1ccc(C2CC(=O)NC(SCC(=O)Nc3nccs3)=C2C#N)cc1 (configuration not stated) do in these assays?
CYP2C19 act: inactive; CYP2C9 act: inactive; Measles CPE: inactive; CYP2C9 inh: 65.2; CYP2C19 inhib: inactive

Results for Cc1ccc(S(=O)(=O)c2nc(Nc3nccs3)sc2Cl)cc1 ?
CYP2C19 act: inactive; CYP2C9 act: inactive; Measles CPE: inactive; CYP2C9 inh: 60.4; CYP2C19 inhib: 67.9

How did COc1ccc(S(=O)(=O)N2CCCC2C(=O)Nc2nccs2)cc1 (configuration not stated) do in these assays?
CYP2C19 act: inactive; CYP2C9 act: inactive; Measles CPE: inactive; CYP2C9 inh: inactive; CYP2C19 inhib: inactive

What do the screens show for `CC(C)(C)Nc1nc(SCc2ccccc2)nc(N2CCOCC2)n1`?
CYP2C19 act: inactive; CYP2C9 act: inactive; Measles CPE: inactive; CYP2C9 inh: 96.6; CYP2C19 inhib: 74.7

How did O=[N+]([O-])c1ccc(N2N=C(c3ccco3)CC2c2ccccc2)cc1 (configuration not stated) do in these assays?
CYP2C19 act: inactive; CYP2C9 act: inactive; Measles CPE: inactive; CYP2C9 inh: 78.1; CYP2C19 inhib: inactive

How did CC1CCCCC1NC(=O)Cn1cnc2ccccc2c1=O (configuration not stated) do in these assays?
CYP2C19 act: inactive; CYP2C9 act: inactive; Measles CPE: inactive; CYP2C9 inh: inactive; CYP2C19 inhib: inactive

What do the screens show for `CCc1ccc(NC(=S)NC2CC3CCC(C2)N3Cc2ccco2)cc1` (configuration not stated)?
CYP2C19 act: inactive; CYP2C9 act: inactive; Measles CPE: inactive; CYP2C9 inh: inactive; CYP2C19 inhib: inactive

Results for CC(C)c1ccc(NCCC(=O)c2ccc(Br)cc2)cc1 ?
Measles CPE: inactive

Results for Cc1ccc(C(=O)NCCSc2c(C)[nH]c3ccccc23)cc1[N+](=O)[O-] ?
Measles CPE: inactive

What do the screens show for `O=C(Nc1nccs1)c1cccc(S(=O)(=O)N2CCCCC2)c1`?
CYP2C19 act: inactive; CYP2C9 act: inactive; Measles CPE: inactive; CYP2C9 inh: 68; CYP2C19 inhib: 94

Results for Cc1ccc(C(=O)CNc2ccccc2C)cc1 ?
Measles CPE: inactive

Results for Cc1ccccc1C(=O)NC(=S)Nc1ccccc1C(F)(F)F ?
CYP2C19 act: inactive; CYP2C9 act: inactive; Measles CPE: inactive; CYP2C9 inh: inactive; CYP2C19 inhib: inactive

Bioassay records: PubChem BioAssay, several laboratories
